Compounds with a hit are over-represented: about 4.1% of the library has one in this group of screens.
DAX1 inh-1 – inhibitors of human orphan nuclear receptor DAX1 (NR0B1). inhibition, % at 6.75 µM. P51843. HEK293 Gal4-DAX1 luciferase reporter, luminescence. 340,000 compounds, 0.99% hits. AID 504766;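 active = inhibition above the mean over all tested compounds plus 3 SD, cut at about 4.2% in these data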;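 also: 0% = DAX1-transfected cells with DMSO and 100% = empty-vector control cells with DMSO; inhibition shows as a rise in luminescence from relieved DAX1 repression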
DAX1 inh-2 – blocks DAX1 repression of SF-1 activated StAR promoter; AID 652010; 370,000 compounds, 1.1% hits; inhibition, % at 6.8 µM; HEK293T StAR-luciferase reporter, SF-1/DAX-1 repression relief;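 active = inhibition above the mean over all tested compounds plus 3 SD, cut at about 3.6% in these data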;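 also: 0% = DAX-1 cells with DMSO and 100% = cells lacking DAX-1 with DMSO; higher inhibition means more luminescence from relief of DAX-1 repression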
hgDAF12 agonist – activates the H. glycines DAF-12 receptor ligand-binding domain. HEK293 GAL4-hgDAF12 UAS-luciferase reporter, agonist luminescence; normalized to butyrate control. activation, % at 6.8 µM. 370,000 compounds, 1.8% hits. AID 687014;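 active = activation above a cutoff set at the mean of all screened compounds plus 3 SD, cut at about 10% in these data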;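 also: 0% = DMSO wells and 100% = sodium butyrate wells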
ssDAF12 agonist – activators of S. stercoralis DAF-12 nuclear receptor. HEK293 ssDAF-12/GRIP1 lit1-tk-luc reporter, luminescence; % of 3 µM dafachronic acid response. activation, % at 6.8 µM. 370,000 compounds, 1% hits;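 active = activation above the mean over all tested compounds plus 3 SD, cut at about 0.9% in these data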;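 also: 0% = DMSO-only wells and 100% = 3 µM delta7-dafachronic acid wells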
hcDAF12 agonist – activates DAF-12 receptor from parasite H. contortus; HEK293 hcDAF-12 lit1-tk-luc reporter, luminescence; 0% DMSO, 100% Δ7-dafachronic acid; activation, % at 6.8 µM; 370,000 compounds, 1.4% hits; AID 652067;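 active = activation above the mean of all tested compounds plus 3 SD, cut at about 5.5% in these data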;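 also: 100% = response to 3 µM Δ7-dafachronic acid high control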
DAX1 inh confirm – NR0B1 (human) inhibition, confirmation; 2,400 compounds, 87% hits; shares compounds with DAX1 inh-2; HEK293T StAR-promoter luciferase reporter, SF-1/DAX-1 repression; inhibition, % at 6.8 µM;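 active = inhibition above the average of every tested compound plus 3 SD, cut at about 3.8% in these data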;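 also: 0% = DAX-1 cells with DMSO and 100% = no DAX-1 control cells with DMSO; active compounds raise luminescence by relieving repression of the StAR reporter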
SF1 mutant ctr – nonselective inhibitor or artifact in SF-1 mutant DAX1 counter-screen | 2,400 compounds, 78% hits | HEK293 StAR-luciferase, SF-1 AF2 mutant, luminescence | inhibition, % at 6.8 µM | shares compounds with DAX1 inh-2 | AID 652136;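 active = inhibition above the mean of all tested compounds plus 3 SD, cut at about 3% in these data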;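 also: 0% = DAX-1 transfected cells with DMSO and 100% = cells without DAX-1 with DMSO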
LXRb hcDAF ctr – LXR-beta agonism as hcDAF-12 counter-screen; shares compounds with hcDAF12 agonist; HEK293 Gal4-LXR tk-luc reporter, luminescence, 24 h; normalized: DMSO 0%, positive control 100%; activation, % at 6.8 µM; 3,400 tested, under 10 active;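 active = mean percent activation of the reporter above a cutoff set as the average over tested compounds plus their standard deviation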
Target sequence (P55055 whole entry, looked up, the tested form may be a part): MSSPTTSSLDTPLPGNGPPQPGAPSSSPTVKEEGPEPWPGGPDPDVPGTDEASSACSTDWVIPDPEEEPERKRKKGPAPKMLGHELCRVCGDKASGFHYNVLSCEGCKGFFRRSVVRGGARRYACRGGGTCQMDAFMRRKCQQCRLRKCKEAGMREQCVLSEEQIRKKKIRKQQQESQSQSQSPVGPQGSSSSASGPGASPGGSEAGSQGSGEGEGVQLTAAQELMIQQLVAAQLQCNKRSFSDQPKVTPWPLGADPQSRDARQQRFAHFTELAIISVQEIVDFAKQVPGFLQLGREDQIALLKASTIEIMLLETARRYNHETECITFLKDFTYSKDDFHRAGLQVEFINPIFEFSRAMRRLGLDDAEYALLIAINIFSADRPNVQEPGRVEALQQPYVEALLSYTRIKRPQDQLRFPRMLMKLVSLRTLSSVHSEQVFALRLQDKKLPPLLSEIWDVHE
hcDAF12 conf – confirmation of H. contortus DAF-12 agonists; shares compounds with hcDAF12 agonist; HEK293 hcDAF-12 lit1-tk-luc reporter, luminescence; % of Δ7-dafachronic acid response; activation, % at 6.8 µM; 3,400 compounds, 61% hits;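 active = mean activation across triplicate tests above the threshold derived from the earlier primary screen, cut at about 5.5% in these data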;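 also: 0% = DMSO only wells and 100% = 3 µM Δ7-dafachronic acid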
hgDAF12 conf – hgDAF-12 agonism, confirmation assay; 3,300 compounds, 80% hits; activation, % at 6.8 µM; HEK293 GAL4-hgDAF12 luciferase reporter, agonist mode; percent of butyrate response; shares compounds with hgDAF12 agonist;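 active = mean activation over triplicate wells above the hit cutoff derived from the earlier primary screen, cut at about 11% in these data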;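 also: 0% = DMSO low control and 100% = 2 mM sodium butyrate high control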
LXRb DAF12 ctr – activates human LXR-beta, counter-screen for DAF-12 agonists; shares compounds with hgDAF12 agonist; HEK293 Gal4-LXR luciferase reporter, 24 h; activation, % at 6.8 µM; 3,300 tested, under 10 active; AID 743051;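 active = mean activation of the triplicate above a set limit carried over from the primary screen, none filed active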
Numbers without * were called inactive; . = no result shown.

SMILES	DAX1 inh-1	DAX1 inh-2	hgDAF12 agonist	ssDAF12 agonist	hcDAF12 agonist	DAX1 inh confirm	SF1 mutant ctr	hgDAF12 conf	LXRb DAF12 ctr	others
O=c1[nH]c(=O)n(C2CC(O)C(CO)O2)cc1Br (stereo not given)	3	11*	15*	-1	6.2*	18*	6.8*	20*	0
Cc1ccccc1C(=O)N[C@@H](Cc1cccnc1)C(=O)N1CCC[C@H]1C(=O)NCCc1ccccc1Cl	.	-1	0	0	-2	.	.	.	.
Cc1ccccc1C(=O)Nc1nnc(-c2ccco2)s1	-1	5.2*	16*	1.1*	9.4*	9.0*	4.1*	12*	1	LXRb hcDAF ctr=1;hcDAF12 conf=8.2*
O=C(Nc1nc2ccc(Cl)cc2s1)c1cccc(N2C(=O)CCC2=O)c1	1	5.0*	14*	0	5	7.6*	4.1*	10	0
Cc1ccc(-c2c(NC(=O)Nc3ccccc3)nc3ncccn23)cc1	.	-1	9	-1	2	.	.	.	.
c1ccc(-c2nccc3ccccc23)cc1	-3	0	0	-1	0	.	.	.	.

Bioassay records as filed in PubChem BioAssay.
